This note sets out measurements from publication PMC7862700, “An all-to-all approach to the identification of sequence-specific readers for epigenetic DNA modifications on cytosine”.

Assay in all cases: DAPPL (digital affinity profiling via proximity ligation, sequencing); 10 mM Tris-HCl pH 7.5, 50 mM NaCl, 1 mM DTT, 4% glycerol, room temperature, 30 min; GST-TFs on glutathione beads, 16-mer random dsDNA library, 0.1% formaldehyde crosslink after washing; high values mean tight binding
For experiment [1], the target named is T1, FLI1 (Homo sapiens, UniProt Q01543 1-452).
T1 sequence: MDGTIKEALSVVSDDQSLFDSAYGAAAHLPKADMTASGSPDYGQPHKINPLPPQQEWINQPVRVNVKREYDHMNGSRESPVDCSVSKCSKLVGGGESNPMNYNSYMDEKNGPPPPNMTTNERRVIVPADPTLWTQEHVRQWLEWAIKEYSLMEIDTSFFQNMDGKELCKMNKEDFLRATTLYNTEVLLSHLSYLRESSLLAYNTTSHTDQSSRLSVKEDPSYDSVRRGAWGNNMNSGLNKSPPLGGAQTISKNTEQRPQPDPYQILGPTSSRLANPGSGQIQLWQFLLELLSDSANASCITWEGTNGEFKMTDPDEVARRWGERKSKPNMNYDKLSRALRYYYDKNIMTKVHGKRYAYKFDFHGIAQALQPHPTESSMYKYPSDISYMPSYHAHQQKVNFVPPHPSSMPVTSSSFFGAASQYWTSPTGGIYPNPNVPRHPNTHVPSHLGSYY
Particulars: protein: recombinant; tags: N-terminal GST; dsDNA, one strand shown. Summed up: (§1)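 Binding signal is given per hexamer as its read frequency for a factor divided by its frequency in the tag-only sample. GST-fused human transcription factors were expressed in yeast, captured on glutathione beads, barcoded with DNA and pooled with that sample, then incubated with 200 nmole of a 16-mer random double-stranded DNA library in Tris/NaCl/DTT/glycerol buffer for 30 min at room temperature. The pools were then washed, crosslinked, proximity-ligated, amplified by PCR and sequenced on an Illumina NextSeq500.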

In experiment [2] the target is T2, ELK1 (Homo sapiens, UniProt P19419 1-428).
T2 sequence: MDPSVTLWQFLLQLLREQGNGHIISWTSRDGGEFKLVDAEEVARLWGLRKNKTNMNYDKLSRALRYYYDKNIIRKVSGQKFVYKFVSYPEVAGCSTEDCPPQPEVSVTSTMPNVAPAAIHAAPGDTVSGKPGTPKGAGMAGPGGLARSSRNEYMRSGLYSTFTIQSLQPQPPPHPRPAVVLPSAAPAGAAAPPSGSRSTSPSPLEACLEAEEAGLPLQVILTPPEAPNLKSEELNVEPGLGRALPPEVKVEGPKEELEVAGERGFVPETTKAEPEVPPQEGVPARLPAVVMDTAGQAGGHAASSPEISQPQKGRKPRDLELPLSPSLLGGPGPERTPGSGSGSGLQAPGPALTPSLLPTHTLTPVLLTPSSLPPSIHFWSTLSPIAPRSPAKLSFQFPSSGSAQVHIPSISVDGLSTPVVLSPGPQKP
To be noted: protein: recombinant; tags: N-terminal GST; dsDNA, one strand shown. Summed up: as §1

Experiment [3] addresses T3, GABPA (Homo sapiens, UniProt Q06546 1-454).
T3 sequence: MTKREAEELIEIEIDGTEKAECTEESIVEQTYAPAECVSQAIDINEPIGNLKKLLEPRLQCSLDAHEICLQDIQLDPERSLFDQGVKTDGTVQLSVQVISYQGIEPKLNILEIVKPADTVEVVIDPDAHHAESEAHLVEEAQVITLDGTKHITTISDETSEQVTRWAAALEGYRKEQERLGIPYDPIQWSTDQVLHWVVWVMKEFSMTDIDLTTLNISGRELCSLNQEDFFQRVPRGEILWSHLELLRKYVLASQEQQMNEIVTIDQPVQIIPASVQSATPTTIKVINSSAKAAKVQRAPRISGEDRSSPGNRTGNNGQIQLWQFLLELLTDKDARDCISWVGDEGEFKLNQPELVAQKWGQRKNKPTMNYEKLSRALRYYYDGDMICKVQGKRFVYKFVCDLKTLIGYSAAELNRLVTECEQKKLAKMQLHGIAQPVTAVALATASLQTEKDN
To be noted: protein: recombinant; tags: N-terminal GST; dsDNA, one strand shown. Summed up:
as §1

The target in experiment [4] is T4, ERG (Homo sapiens, UniProt P11308 1-479).
T4 sequence: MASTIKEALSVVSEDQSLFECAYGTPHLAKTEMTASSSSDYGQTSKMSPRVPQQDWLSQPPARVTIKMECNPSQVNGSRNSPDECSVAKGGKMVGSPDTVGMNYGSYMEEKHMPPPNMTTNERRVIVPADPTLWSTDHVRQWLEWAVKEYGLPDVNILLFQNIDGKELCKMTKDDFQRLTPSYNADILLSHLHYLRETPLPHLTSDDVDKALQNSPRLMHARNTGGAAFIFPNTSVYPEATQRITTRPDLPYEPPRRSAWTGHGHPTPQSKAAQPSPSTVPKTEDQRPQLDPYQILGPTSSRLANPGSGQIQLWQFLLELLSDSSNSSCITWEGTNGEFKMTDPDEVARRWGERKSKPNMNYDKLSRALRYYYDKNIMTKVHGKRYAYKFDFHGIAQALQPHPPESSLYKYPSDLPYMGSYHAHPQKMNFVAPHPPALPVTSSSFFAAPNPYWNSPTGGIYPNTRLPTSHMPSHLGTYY
To be noted: protein: recombinant; tags: N-terminal GST; dsDNA, one strand shown. Summed up:
as §1

For experiment [5], the target named is ELF1 (Homo sapiens, UniProt P32519 1-619). Particulars: protein: recombinant; tags: N-terminal GST; dsDNA, one strand shown. A digest of the protocol:
as §1

In experiment [6] the target is T5, EHF (Homo sapiens, UniProt Q9NZC4 1-300).
T5 sequence: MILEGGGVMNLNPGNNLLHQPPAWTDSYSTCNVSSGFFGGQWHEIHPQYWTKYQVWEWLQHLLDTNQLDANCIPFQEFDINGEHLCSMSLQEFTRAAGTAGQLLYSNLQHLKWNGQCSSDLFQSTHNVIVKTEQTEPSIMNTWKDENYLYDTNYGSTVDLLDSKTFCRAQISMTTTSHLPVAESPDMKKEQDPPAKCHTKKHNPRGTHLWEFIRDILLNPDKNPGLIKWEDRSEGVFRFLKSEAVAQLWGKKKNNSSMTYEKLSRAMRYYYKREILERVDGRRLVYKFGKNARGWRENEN
To be noted: protein: recombinant; tags: N-terminal GST; dsDNA, one strand shown. A digest of the protocol: as §1

In experiment [7] the target is SPI1 (Homo sapiens, UniProt P17947 1-270). Particulars: protein: recombinant; tags: N-terminal GST; dsDNA, one strand shown. Summed up: as §1
Experiment [8] concerns the target SPIB (Homo sapiens, UniProt Q01892 1-262). To be noted: protein: recombinant; tags: N-terminal GST; dsDNA, one strand shown. A digest of the protocol: as §1
Experiment [9] concerns the target T6, ELK3 (Homo sapiens, UniProt P41970 1-407).
T6 sequence: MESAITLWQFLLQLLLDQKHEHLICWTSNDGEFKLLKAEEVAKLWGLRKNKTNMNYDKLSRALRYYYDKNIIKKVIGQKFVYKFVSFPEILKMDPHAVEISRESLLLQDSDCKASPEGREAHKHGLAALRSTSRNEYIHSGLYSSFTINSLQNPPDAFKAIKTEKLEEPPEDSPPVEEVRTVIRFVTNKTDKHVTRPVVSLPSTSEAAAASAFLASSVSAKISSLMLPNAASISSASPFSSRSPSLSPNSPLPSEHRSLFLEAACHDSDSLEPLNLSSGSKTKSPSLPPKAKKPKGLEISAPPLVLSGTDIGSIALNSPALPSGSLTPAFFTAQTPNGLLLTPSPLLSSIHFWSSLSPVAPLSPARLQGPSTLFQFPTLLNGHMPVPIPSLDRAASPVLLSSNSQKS
To be noted: protein: recombinant; tags: N-terminal GST; dsDNA, one strand shown. A digest of the protocol:
as §1

In experiment [10] the target is T7, FEV (Homo sapiens, UniProt Q99581 1-238).
T7 sequence: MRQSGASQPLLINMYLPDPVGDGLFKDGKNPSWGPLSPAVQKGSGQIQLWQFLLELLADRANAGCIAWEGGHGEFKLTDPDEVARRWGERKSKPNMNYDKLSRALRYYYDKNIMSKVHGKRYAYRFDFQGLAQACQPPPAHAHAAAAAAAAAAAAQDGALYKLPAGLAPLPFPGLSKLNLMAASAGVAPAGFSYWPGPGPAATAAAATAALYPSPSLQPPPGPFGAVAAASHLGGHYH
To be noted: protein: recombinant; tags: N-terminal GST; dsDNA, one strand shown. Summed up:
as §1

Experiment [11] addresses ETV5 (Homo sapiens, UniProt P41161 1-510). To be noted: protein: recombinant; tags: N-terminal GST; dsDNA, one strand shown. Summed up:
as §1

For experiment [12], the target named is HSF1 (Homo sapiens, UniProt Q00613 1-529). To be noted: protein: recombinant; tags: N-terminal GST; chain copies: 3; dsDNA, one strand shown. A digest of the protocol: as §1
Chain of HSF1 (Q00613 whole entry): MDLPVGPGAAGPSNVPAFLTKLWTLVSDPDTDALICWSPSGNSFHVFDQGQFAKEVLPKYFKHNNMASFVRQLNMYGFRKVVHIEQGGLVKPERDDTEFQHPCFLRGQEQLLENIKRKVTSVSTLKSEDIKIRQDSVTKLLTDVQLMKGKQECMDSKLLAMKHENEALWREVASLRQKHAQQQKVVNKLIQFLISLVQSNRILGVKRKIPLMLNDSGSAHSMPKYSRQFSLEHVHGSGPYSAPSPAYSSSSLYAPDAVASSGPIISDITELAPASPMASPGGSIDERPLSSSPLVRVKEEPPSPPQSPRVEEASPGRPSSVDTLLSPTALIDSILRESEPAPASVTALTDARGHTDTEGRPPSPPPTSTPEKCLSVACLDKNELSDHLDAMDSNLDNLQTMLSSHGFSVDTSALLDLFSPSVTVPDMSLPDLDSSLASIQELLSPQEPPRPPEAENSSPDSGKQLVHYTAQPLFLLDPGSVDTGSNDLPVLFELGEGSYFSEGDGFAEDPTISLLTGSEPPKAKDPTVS
Experiment [13] deals with ELF4 (Homo sapiens, UniProt Q99607 1-663). To be noted: protein: recombinant; tags: N-terminal GST; dsDNA, one strand shown. Summed up:
as §1

Experiment [14] concerns the target T8, ETV2 (Homo sapiens, UniProt O00321 1-342).
T8 sequence: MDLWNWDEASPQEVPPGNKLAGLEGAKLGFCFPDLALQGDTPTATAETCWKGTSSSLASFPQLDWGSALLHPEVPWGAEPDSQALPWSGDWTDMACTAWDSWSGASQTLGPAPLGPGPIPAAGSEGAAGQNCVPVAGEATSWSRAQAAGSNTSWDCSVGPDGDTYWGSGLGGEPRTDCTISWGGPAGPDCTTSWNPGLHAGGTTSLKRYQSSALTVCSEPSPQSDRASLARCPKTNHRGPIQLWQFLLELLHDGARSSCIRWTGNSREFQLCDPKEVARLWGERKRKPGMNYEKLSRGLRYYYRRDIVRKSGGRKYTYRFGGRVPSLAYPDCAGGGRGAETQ
To be noted: protein: recombinant; tags: N-terminal GST; dsDNA, one strand shown. A digest of the protocol:
as §1

The target in experiment [15] is T9, ELF3 (Homo sapiens, UniProt P78545 1-371).
T9 sequence: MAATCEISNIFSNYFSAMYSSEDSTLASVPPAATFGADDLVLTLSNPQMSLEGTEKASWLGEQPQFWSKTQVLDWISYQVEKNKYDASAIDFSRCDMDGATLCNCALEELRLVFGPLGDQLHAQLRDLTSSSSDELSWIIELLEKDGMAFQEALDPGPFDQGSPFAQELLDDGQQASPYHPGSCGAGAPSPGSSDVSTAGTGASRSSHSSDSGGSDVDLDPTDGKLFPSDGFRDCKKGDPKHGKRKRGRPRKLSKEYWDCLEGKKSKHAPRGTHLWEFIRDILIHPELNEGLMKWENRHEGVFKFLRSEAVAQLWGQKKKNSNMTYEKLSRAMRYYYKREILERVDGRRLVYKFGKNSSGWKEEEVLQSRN
Particulars: protein: recombinant; tags: N-terminal GST; dsDNA, one strand shown. Summed up:
as §1

The target of experiment [16] is CRX (Homo sapiens, UniProt O43186 1-299). Particulars: protein: recombinant; tags: N-terminal GST; dsDNA, one strand shown. A digest of the protocol:
as §1

For experiment [17], the target named is ETV1 (Homo sapiens, UniProt P50549 1-477). Particulars: protein: recombinant; tags: N-terminal GST; dsDNA, one strand shown. Summed up:
as §1

Chain of ELF4 (Q99607 whole entry): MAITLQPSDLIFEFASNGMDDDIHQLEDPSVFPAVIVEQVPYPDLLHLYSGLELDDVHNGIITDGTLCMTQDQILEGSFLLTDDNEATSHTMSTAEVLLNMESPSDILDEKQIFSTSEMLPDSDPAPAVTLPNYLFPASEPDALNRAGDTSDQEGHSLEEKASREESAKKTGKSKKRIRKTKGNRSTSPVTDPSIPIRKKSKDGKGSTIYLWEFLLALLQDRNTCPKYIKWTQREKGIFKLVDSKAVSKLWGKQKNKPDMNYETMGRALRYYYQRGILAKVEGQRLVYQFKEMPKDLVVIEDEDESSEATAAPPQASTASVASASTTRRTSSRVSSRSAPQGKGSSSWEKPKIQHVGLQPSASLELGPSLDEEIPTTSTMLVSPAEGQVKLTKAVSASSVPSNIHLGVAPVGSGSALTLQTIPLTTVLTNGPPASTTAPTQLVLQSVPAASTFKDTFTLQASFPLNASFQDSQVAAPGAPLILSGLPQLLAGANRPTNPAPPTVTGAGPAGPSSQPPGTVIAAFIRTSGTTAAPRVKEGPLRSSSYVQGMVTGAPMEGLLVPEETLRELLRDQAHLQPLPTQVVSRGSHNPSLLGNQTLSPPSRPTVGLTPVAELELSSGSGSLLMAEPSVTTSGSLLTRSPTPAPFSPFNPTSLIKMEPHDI
Chain of ETV5 (P41161 whole entry): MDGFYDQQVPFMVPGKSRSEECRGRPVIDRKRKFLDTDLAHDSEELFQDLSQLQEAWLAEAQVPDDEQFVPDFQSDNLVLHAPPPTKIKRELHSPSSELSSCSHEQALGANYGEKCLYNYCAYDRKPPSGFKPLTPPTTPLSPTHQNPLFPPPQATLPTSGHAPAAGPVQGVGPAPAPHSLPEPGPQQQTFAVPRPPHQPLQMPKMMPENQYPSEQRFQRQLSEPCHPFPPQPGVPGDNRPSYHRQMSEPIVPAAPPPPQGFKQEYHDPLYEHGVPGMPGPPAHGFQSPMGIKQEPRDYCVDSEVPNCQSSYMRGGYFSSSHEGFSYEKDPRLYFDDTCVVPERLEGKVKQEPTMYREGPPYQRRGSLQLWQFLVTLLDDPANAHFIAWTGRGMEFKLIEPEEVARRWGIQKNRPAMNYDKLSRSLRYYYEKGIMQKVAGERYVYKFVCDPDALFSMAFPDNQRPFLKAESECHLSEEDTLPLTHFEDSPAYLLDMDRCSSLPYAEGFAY
Chain of CRX (O43186 whole entry): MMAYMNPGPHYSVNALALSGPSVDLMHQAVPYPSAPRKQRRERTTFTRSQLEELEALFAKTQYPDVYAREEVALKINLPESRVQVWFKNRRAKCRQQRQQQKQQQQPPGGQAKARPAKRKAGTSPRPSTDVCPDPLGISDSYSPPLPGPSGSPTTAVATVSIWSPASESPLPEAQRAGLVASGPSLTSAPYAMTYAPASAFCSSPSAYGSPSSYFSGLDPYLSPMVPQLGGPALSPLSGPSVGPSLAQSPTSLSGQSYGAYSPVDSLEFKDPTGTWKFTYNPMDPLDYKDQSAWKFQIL
Chain of ELF1 (P32519 whole entry): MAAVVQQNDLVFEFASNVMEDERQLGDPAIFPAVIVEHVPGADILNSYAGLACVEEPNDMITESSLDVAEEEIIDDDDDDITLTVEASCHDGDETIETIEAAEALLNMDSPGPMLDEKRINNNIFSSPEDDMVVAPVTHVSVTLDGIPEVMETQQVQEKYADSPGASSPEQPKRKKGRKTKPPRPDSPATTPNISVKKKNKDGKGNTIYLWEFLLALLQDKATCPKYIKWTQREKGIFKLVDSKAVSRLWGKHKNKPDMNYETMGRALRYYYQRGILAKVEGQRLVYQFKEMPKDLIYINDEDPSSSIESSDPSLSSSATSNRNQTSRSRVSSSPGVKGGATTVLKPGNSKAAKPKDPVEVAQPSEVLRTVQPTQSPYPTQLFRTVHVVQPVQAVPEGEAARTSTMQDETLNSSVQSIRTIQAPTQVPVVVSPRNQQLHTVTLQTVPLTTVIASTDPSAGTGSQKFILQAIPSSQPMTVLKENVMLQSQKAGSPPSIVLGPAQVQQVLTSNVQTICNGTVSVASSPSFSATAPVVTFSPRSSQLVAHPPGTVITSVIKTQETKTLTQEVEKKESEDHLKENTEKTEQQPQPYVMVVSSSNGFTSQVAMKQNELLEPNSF
Chain of ETV1 (P50549 whole entry): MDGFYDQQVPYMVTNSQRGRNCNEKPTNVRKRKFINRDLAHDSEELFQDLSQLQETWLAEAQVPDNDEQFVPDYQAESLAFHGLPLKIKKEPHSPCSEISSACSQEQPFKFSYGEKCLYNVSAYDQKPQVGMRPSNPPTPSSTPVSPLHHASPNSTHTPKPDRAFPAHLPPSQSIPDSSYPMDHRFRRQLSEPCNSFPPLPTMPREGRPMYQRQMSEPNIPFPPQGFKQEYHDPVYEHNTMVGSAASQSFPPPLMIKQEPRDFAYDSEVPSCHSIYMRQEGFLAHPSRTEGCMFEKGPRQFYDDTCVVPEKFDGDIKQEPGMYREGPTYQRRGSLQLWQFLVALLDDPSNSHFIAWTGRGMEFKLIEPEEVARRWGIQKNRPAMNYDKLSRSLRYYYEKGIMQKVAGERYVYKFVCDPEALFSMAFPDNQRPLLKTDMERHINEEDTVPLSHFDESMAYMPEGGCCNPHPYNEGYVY
Chain of SPIB (Q01892 whole entry): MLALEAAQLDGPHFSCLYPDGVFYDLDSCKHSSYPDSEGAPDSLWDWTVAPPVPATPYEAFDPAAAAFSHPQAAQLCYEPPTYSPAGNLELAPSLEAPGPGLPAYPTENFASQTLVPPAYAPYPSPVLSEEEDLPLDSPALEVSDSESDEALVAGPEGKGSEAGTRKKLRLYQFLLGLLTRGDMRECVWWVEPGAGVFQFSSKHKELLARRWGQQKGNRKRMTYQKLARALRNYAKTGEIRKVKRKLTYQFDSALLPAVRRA

For the sequence GAACAT, the binding signal is 1.01 fold enrichment (6-mer frequency, TF over GST control) in [1]; 1.02 fold enrichment (6-mer frequency, TF over GST control) in experiment [2]; 1.09 fold enrichment (6-mer frequency, TF over GST control) in [3]; 1.03 fold enrichment (6-mer frequency, TF over GST control) in experiment [4]; 1.02 fold enrichment (6-mer frequency, TF over GST control) in experiment [5]; 1.05 fold enrichment (6-mer frequency, TF over GST control) in experiment [6]. Further, the binding signal in [7] was 1.04 fold enrichment (6-mer frequency, TF over GST control); in experiment [8], 1.01 fold enrichment (6-mer frequency, TF over GST control); in experiment [9] it was 1.16 fold enrichment (6-mer frequency, TF over GST control); in experiment [10], 1.01 fold enrichment (6-mer frequency, TF over GST control); in experiment [11], 1.12 fold enrichment (6-mer frequency, TF over GST control); in [12] it was 1.81 fold enrichment (6-mer frequency, TF over GST control). The binding signal was 1 fold enrichment (6-mer frequency, TF over GST control) in experiment [13]; 1.01 fold enrichment (6-mer frequency, TF over GST control) in experiment [14]; 1.06 fold enrichment (6-mer frequency, TF over GST control) in experiment [15]; 1.03 fold enrichment (6-mer frequency, TF over GST control) in [16].

Take TTGCGC: the binding signal in experiment [1] was 1.23 fold enrichment (6-mer frequency, TF over GST control); in [2], 1.17 fold enrichment (6-mer frequency, TF over GST control); in [3], 1.1 fold enrichment (6-mer frequency, TF over GST control); in [4], 1.02 fold enrichment (6-mer frequency, TF over GST control); in [5], 1.1 fold enrichment (6-mer frequency, TF over GST control); in [6], 1.12 fold enrichment (6-mer frequency, TF over GST control). Besides, the binding signal in experiment [7] is 1.06 fold enrichment (6-mer frequency, TF over GST control); in experiment [9], 1.04 fold enrichment (6-mer frequency, TF over GST control); in experiment [10], 1.05 fold enrichment (6-mer frequency, TF over GST control); in experiment [11], 1.11 fold enrichment (6-mer frequency, TF over GST control); in [12], 1.05 fold enrichment (6-mer frequency, TF over GST control); in [13], 1.06 fold enrichment (6-mer frequency, TF over GST control). The binding signal was 1.11 fold enrichment (6-mer frequency, TF over GST control) in experiment [14]; 1.05 fold enrichment (6-mer frequency, TF over GST control) in experiment [16]; 1.16 fold enrichment (6-mer frequency, TF over GST control) in experiment [17].
